From PubChem BioAssay AID1159580 (chemical genetic matrix, 2015)
Among all 5,500 compounds or so, about 2,000 (36%) were called active. Inconclusive results (about 18%) are left out. Cut-off read from the data, not from the text of the source: active = normalized growth mostly below about 0.91 (no sharp cut-off); inconclusive = no clear call, values can overlap the other calls; inactive = mostly above about 0.92. Some of the results follow.

Assay: chemical genetic growth profiling, strain panel (AID 1159580);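 note: tested at 20 µM; growth read once vehicle control cultures reached saturation at 30 °C; 1 = growth at the plate median or of vehicle wells; lower values mean less growth of the strain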
Conditions: growth OD

Measured: normalized growth

O=C(O)c1ccccc1C(=O)Nc1ccc(S(=O)(=O)Nc2nccs2)cc1
inactive: S. cerevisiae deletion strains, locus YJR066W, strain TOR1, active compounds read low 0.983 | S. cerevisiae deletion strains, locus YJR075W, strain HOC1, active compounds read low 1.02 | S. cerevisiae deletion strains, locus YKL009W, strain mrt4, active compounds read low 1.03 | S. cerevisiae deletion strains, locus YKL068W, active compounds read low 0.987 | S. cerevisiae deletion strains, locus YKL085W, strain MDH1 (second series), active compounds read low 0.984 | S. cerevisiae deletion strains, locus YKL085W, strain MDH1, active compounds read low 0.984 | S. cerevisiae deletion strains, locus YKL160W, strain elf1, active compounds read low 0.972 | S. cerevisiae deletion strains, locus YKL190W, strain CNB1, active compounds read low 1 | S. cerevisiae deletion strains, locus YKR001C, strain vps1, active compounds read low 1 | S. cerevisiae deletion strains, locus YKR026C, strain gcn3, active compounds read low 0.981 | S. cerevisiae deletion strains, locus YKR091W, strain srl3, active compounds read low 0.984 | S. cerevisiae deletion strains, locus YLL001W, strain dnm1, active compounds read low 0.966 | S. cerevisiae deletion strains, locus YLL026W, active compounds read low 0.988 | S. cerevisiae deletion strains, locus YLL041C, strain sdh2, active compounds read low 0.969 | S. cerevisiae deletion strains, locus YLR027C, strain aat2, active compounds read low 0.982 | S. cerevisiae deletion strains, locus YLR039C, strain RIC1, active compounds read low 1 | S. cerevisiae deletion strains, locus YLR058C, strain SHM2, active compounds read low 1.01 | S. cerevisiae deletion strains, locus YLR102C, strain apc9, active compounds read low 0.99 | S. cerevisiae deletion strains, locus YLR113W, strain HOG1, active compounds read low 1 | S. cerevisiae deletion strains, locus YLR221C, strain rsa3, active compounds read low 0.95 | S. cerevisiae deletion strains, locus YLR258W, strain gsy2, active compounds read low 0.986 | S. cerevisiae deletion strains, locus YLR262C, strain YPT6 (second series), active compounds read low 1 | S. cerevisiae deletion strains, locus YLR262C, strain YPT6, active compounds read low 1.03 | S. cerevisiae deletion strains, locus YLR268W, strain sec22, active compounds read low 0.998 | S. cerevisiae deletion strains, locus YLR320W, strain mms22, active compounds read low 0.976 | S. cerevisiae deletion strains, locus YLR330W, strain CHS5, active compounds read low 1 | S. cerevisiae deletion strains, locus YLR342W, strain FKS1 (second series), active compounds read low 0.994 | S. cerevisiae deletion strains, locus YLR342W, strain FKS1, active compounds read low 0.99 | S. cerevisiae deletion strains, locus YLR357W, strain rsc2, active compounds read low 0.975 | S. cerevisiae deletion strains, locus YLR370C, strain arc18, active compounds read low 0.959 | S. cerevisiae deletion strains, locus YLR371W, strain rom2, active compounds read low 0.998 | S. cerevisiae deletion strains, locus YLR384C, strain iki3, active compounds read low 0.976 | S. cerevisiae deletion strains, locus YLR418C, strain cdc73, active compounds read low 0.992 | S. cerevisiae deletion strains, locus YML016C, strain PPZ1, active compounds read low 0.995 | S. cerevisiae deletion strains, locus YML032C, strain rad52, active compounds read low 0.994 | S. cerevisiae deletion strains, locus YML120C, strain ndi1, active compounds read low 0.969 | S. cerevisiae deletion strains, locus YML124C, strain tub3, active compounds read low 0.992 | S. cerevisiae deletion strains, locus YMR058W, strain fet3, active compounds read low 0.98 | S. cerevisiae deletion strains, locus YMR078C, strain ctf18, active compounds read low 0.99 | S. cerevisiae deletion strains, locus YMR125W, strain sto1, active compounds read low 0.96 | S. cerevisiae deletion strains, locus YMR129W, active compounds read low 0.989 | S. cerevisiae deletion strains, locus YMR205C, strain PFK2, active compounds read low 0.965 | S. cerevisiae deletion strains, locus YMR223W, strain ubp8, active compounds read low 0.998 | S. cerevisiae deletion strains, locus YMR231W, strain pep5, active compounds read low 0.974 | S. cerevisiae deletion strains, locus YMR307W, strain GAS1, active compounds read low 0.973 | S. cerevisiae deletion strains, locus YNL067W, strain RPL9B, active compounds read low 1.01 | S. cerevisiae deletion strains, locus YNL071W, strain lat1, active compounds read low 0.987 | S. cerevisiae deletion strains, locus YNL128W, strain TEP1, active compounds read low 1.02 | S. cerevisiae deletion strains, locus YNL183C, strain NPR1, active compounds read low 0.975 | S. cerevisiae deletion strains, locus YNL209W, strain ssb2, active compounds read low 0.989 | S. cerevisiae deletion strains, locus YNL233W, strain BNI4, active compounds read low 1.01 | S. cerevisiae deletion strains, locus YNL248C, strain rpa49, active compounds read low 0.97 | S. cerevisiae deletion strains, locus YNL250W, strain rad50, active compounds read low 1 | S. cerevisiae deletion strains, locus YNL271C, strain bni1, active compounds read low 0.982 | S. cerevisiae deletion strains, locus YNL298W, strain CLA4, active compounds read low 0.995 | S. cerevisiae deletion strains, locus YNL307C, strain MCK1, active compounds read low 1 | S. cerevisiae deletion strains, locus YNL322C, strain KRE1 (second series), active compounds read low 0.945 | S. cerevisiae deletion strains, locus YNL322C, strain KRE1, active compounds read low 1.01 | S. cerevisiae deletion strains, locus YNR049C, strain mso1, active compounds read low 0.976 | S. cerevisiae deletion strains, locus YNR052C, strain pop2, active compounds read low 0.994 | S. cerevisiae deletion strains, locus YOL006C, strain TOP1, active compounds read low 1.02 | S. cerevisiae deletion strains, locus YOL012C, strain htz1 0.647 | S. cerevisiae deletion strains, locus YOL147C, strain pex11, active compounds read low 0.987 | S. cerevisiae deletion strains, locus YOR001W, strain rrp6, active compounds read low 0.999 | S. cerevisiae deletion strains, locus YOR061W, strain CKA2, active compounds read low 1 | S. cerevisiae deletion strains, locus YOR069W, strain VPS5, active compounds read low 1 | S. cerevisiae deletion strains, locus YOR070C, strain gyp1, active compounds read low 0.976 | S. cerevisiae deletion strains, locus YOR080W, strain dia2, active compounds read low 0.973 | S. cerevisiae deletion strains, locus YOR083W, strain WHI5, active compounds read low 0.983 | S. cerevisiae deletion strains, locus YOR106W, strain vam3, active compounds read low 0.972 | S. cerevisiae deletion strains, locus YOR136W, strain idh2, active compounds read low 1 | S. cerevisiae deletion strains, locus YOR144C, strain elg1, active compounds read low 0.993 | S. cerevisiae deletion strains, locus YOR184W, strain ser1, active compounds read low 1 | S. cerevisiae deletion strains, locus YOR231W, strain MKK1, active compounds read low 1.04 | S. cerevisiae deletion strains, locus YOR265W, strain rbl2, active compounds read low 0.99 | S. cerevisiae deletion strains, locus YOR270C, strain vph1, active compounds read low 0.983 | S. cerevisiae deletion strains, locus YOR290C, strain snf2, active compounds read low 0.959 | S. cerevisiae deletion strains, locus YOR316C, strain cot1, active compounds read low 1.01 | S. cerevisiae deletion strains, locus YPL051W, strain arl3, active compounds read low 1 | S. cerevisiae deletion strains, locus YPL078C, strain atp4, active compounds read low 0.983 | S. cerevisiae deletion strains, locus YPL106C, strain sse1, active compounds read low 0.936 | S. cerevisiae deletion strains, locus YPL240C, strain hsp82, active compounds read low 0.979 | S. cerevisiae deletion strains, locus YPL241C, strain CIN2, active compounds read low 0.999 | S. cerevisiae deletion strains, locus YPL256C, strain CLN2, active compounds read low 1.02 | S. cerevisiae deletion strains, locus YPR119W, strain clb2, active compounds read low 0.99 | S. cerevisiae deletion strains, locus YPR141C, strain kar3, active compounds read low 0.984 | S. cerevisiae deletion strains, locus YPR163C, strain tif3, active compounds read low 0.993 | S. cerevisiae deletion strains, locus YPR167C, strain met16, active compounds read low 0.997 | S. cerevisiae deletion strains, strain wtn01, active compounds read low 0.995 | S. cerevisiae strains, strain wild type, active compounds read low 1
